Assay [1] can be described thus: NCI Yeast Anticancer Drug Screen. Data for the rad50 strain (AID 155).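 Also: 0% = growth of vehicle-only cultures of the same strain.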 As to conditions: S. cerevisiae rad50 strain growth inhibition; at 50.0 µM; stronger effect = higher value. Put shortly: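 Genetically altered yeast (DNA repair pathway); compound treatment; growth inhibition vs vehicle ctrl.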
The nature of assay [2]: NCI Yeast Anticancer Drug Screen. Data for the mec2-1 strain (AID 157). As to conditions: S. cerevisiae mec2-1 strain, at 50.0 µM, stronger effect = higher value. Put shortly:
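Mutant yeast (mec2-1) grown with compound; growth inhibition relative to vehicle control reported.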

The nature of assay [3]: NCI Yeast Anticancer Drug Screen. Data for the sgs1 mgt1 strain (AID 161).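 Also: 0% = growth of cultures given vehicle only.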 The following applies: S. cerevisiae sgs1 mgt1 strain, at 50.0 µM, stronger effect = higher value. Put shortly: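 Yeast cells carrying a defined DNA-repair defect were exposed to test compounds. Growth inhibition was measured relative to vehicle-treated controls.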
Assay [4] can be described thus: NCI Yeast Anticancer Drug Screen. Data for the cln2 rad14 strain (AID 165).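 Also: 0% = growth equal to vehicle treated cultures.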 As to conditions: S. cerevisiae cln2 rad14 strain, at 50.0 µM, stronger effect = higher value. In short, it runs like this:
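Readout is yeast growth inhibition versus vehicle-treated controls, using a strain with cln2 and rad14 alterations exposed to compound.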

Assay [5] is described as follows: NCI Yeast Anticancer Drug Screen. Data for the bub3 strain (AID 167). The following applies: S. cerevisiae bub3 mutant strain, at 50.0 µM, stronger effect = higher value. Put shortly: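 Yeast carrying a defined mutation is treated with each compound, and growth is compared with that of vehicle-exposed cells to give inhibition.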
Assay [6] is described as follows: NCI Yeast Anticancer Drug Screen. Data for the mlh1 rad18 strain (AID 175). As to conditions: S. cerevisiae mlh1 rad18 strain growth inhibition; at 50.0 µM; stronger effect = higher value. In short, it runs like this:
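Genetically defined yeast (DNA repair-deficient) exposed to compounds; growth inhibition determined relative to vehicle.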

This is part of a sample that, as a whole, favours compounds with a hit. Of some 79,000 tested, about 15% had one in any assay. Unmarked numbers belong to inactive results. Calls of active or inactive are those of the source. Rule as the data show it: active = growth inhibition above about 70%; inactive = the rest.

Consider `c1c[nH]c(C2=NCCCCC2)c1`, for which the growth inhibition in assay [1] is 1.85%; in assay [2], -6.95%; in assay [3], 2.2%; in assay [4], -3%; in assay [5], -5.2%; in assay [6] it was -29.1%.

As for `Cc1ccc(F)c(N)c1`, the growth inhibition in assay [1] is 26.8%; in assay [2], -17.2%; in assay [3], 24.1%; in assay [4], 5.8%; in assay [5], 5.75%; in assay [6], 27.9%.

`Cc1ccc(NC(=O)CSc2nnc(Cc3ccccc3)o2)cc1`: the growth inhibition in assay [1] was -15.4%; in assay [2], -4.35%; in assay [3], -18.5%; in assay [4] it was -20.1%; in assay [5] it was -3.65%; in assay [6], -25.6%.

Regarding `Nc1ccnc2cc(Cl)ccc12`, the growth inhibition was 17.4% in assay [1]; 4.45% in assay [2]; 3.3% in assay [3]; 2.6% in assay [4]; -4.05% in assay [5]; 26.6% in assay [6].

For the molecule `COc1ccc(/C=C/c2cnc3ccccc3n2)cc1OC`, the growth inhibition in assay [1] is 28.8%; in assay [2], -4.55%; in assay [3] it was 58.4%; in assay [4], 25.8%; in assay [5] it was 45.4%; in assay [6] it was 81% (active).

In the case of `Cn1c2ccccc2n2c(=O)c(-c3ccc(Cl)cc3)nnc12`, the growth inhibition in assay [1] was -4.95%; in assay [2] it was 10.9%; in assay [3], -5.15%; in assay [4], -6.15%; in assay [5] it was -11.2%; in assay [6], -35.4%.

As for `Cc1ccc(S(=O)(=O)OCC2OC(CCCO)C/C([Si](C)(C)C)=C\CC2Cl)cc1` (stereo not given), the growth inhibition in assay [1] was 48.8%; in assay [2], 19.9%; in assay [3], 38.2%; in assay [4], 31.6%; in assay [5] it was 34.5%; in assay [6], 19.4%.

Consider `CCN(CCO)CCCC(C)Nc1ccnc2cc(Cl)ccc12` (stereo not given), for which the growth inhibition in assay [1] is -43.2%; in assay [2], -66.5%; in assay [3], -33.4%; in assay [4] it was -132%; in assay [5] it was -45.9%; in assay [6], -63.4%.

Regarding `CN(/N=C(\C(=O)O)c1ccccc1)C1=NCCN1`, the growth inhibition in assay [1] was -12%; in assay [2], -7.95%; in assay [3], -4.65%; in assay [4], 41.2%; in assay [5], -1.4%; in assay [6], 9.3%.

`CC1(C)CC(C)(C)c2c1oc(=O)c1c3c(oc(=O)c21)C(C)(C)CC3(C)C`: the growth inhibition in assay [1] was 15.7%; in assay [2], -9.1%; in assay [3], 12.8%; in assay [4], 35.5%; in assay [5] it was 26.2%; in assay [6] it was -9.85%.

In the case of `CCOC(=O)/C=C1/Nc2cc(F)c(F)cc2NC1=O`, the growth inhibition in assay [1] is -36.1%; in assay [2] it was 14.1%; in assay [3], 16%; in assay [4] it was 13.8%; in assay [5], 14.6%; in assay [6], -56%.

Take `NC(CC1C=CC=CC1)C(=O)O` (stereo not given): the growth inhibition in assay [1] is 0.6%; in assay [2], 3.15%; in assay [3], 8.35%; in assay [4], -6%; in assay [5], -4.05%; in assay [6], -4.85%.

Take `CC1(C)C(=O)c2cc3ccc4ccccc4c3cc2C(C)(C)C1(C)C`: the growth inhibition in assay [1] was -1.25%; in assay [2] it was -4.25%; in assay [3], 1.2%; in assay [4], 43.6%; in assay [5], 2.75%; in assay [6], -7%.

Regarding `CC(=O)NS(=O)(=O)c1ccc(NC(=O)CCC(=O)O)cc1`, the growth inhibition is -8.95% in assay [1]; -20.4% in assay [2]; 2.4% in assay [3]; 7.2% in assay [4]; 9.1% in assay [5]; 4% in assay [6].

As to `COc1cc(C)c(O)c(C)c1C`, the growth inhibition in assay [1] was -1.9%; in assay [2] it was -4.1%; in assay [3] it was -6.55%; in assay [4], -30.3%; in assay [5] it was -13.1%; in assay [6], 8.35%.

As for `CCOC(=O)C(CC(C)C)NC(=O)c1cnc2ccccc2c1` (stereo not given), the growth inhibition in assay [1] is 26.6%; in assay [2], -0.7%; in assay [3], 25.6%; in assay [4], -13.8%; in assay [5], 26.2%; in assay [6], 21.9%.

`O=C(Nc1cccc(Cl)c1)C(Br)C(Br)c1ccccc1` (stereo not given): the growth inhibition was 97.8% (active) in assay [1]; 99.2% (active) in assay [2]; 99.3% (active) in assay [3]; 99.2% (active) in assay [4]; 98.5% (active) in assay [5]; 98.7% (active) in assay [6].

`CCOC(=O)C(C(=O)CC)=P(c1ccccc1)(c1ccccc1)c1ccccc1`: the growth inhibition in assay [1] was 3.35%; in assay [2] it was 17.4%; in assay [3], -20.1%; in assay [4], -9.4%; in assay [5] it was -9.9%; in assay [6], 23.2%.

As for `COCCCN1C(=O)C2c3[nH]c4ccccc4c3C3CCC(C(C)(C)C)CC3C2C1=O` (stereo not given), the growth inhibition in assay [1] is 34.9%; in assay [2], 8.55%; in assay [3], 21.9%; in assay [4], 45.4%; in assay [5] it was 35.1%; in assay [6], 49.5%.

In the case of `CCCCCCCCC1=C(CCCCCCC(=O)OC)[14CH2]1`, the growth inhibition in assay [1] is 0.25%; in assay [2], 16.6%; in assay [3] it was -11.2%; in assay [4], 43.4%; in assay [5], 3%; in assay [6], 24.5%.

(Values after PubChem BioAssay (NCI).)
